Measurements reported in PubChem BioAssay (Tox21).
Values joined by “and” are separate entries in the source; they are usually repeats but may differ in a detail not shown here. Equal entries are not always repeated. Records with an inconclusive call do not appear. A call without a number means that no potency is given here. Some compounds were tested as several samples or in several runs, with calls that do not always agree. Active and inactive are the calls of the source. Unless noted, the call rests on the fitted dose curve.

Columns and labels:
[1] = Nuclear factor erythroid 2-related factor 2/antioxidant responsive element (Nrf2/ARE) small molecule agonists: qHTS cell viability counter screen in human keratinocytes (AID 1919968; active means well fitted curve in the direction sought with a large enough effect in the repeat runs; an effect the other way counts as inactive or inconclusive; further: nearly all actives have a fitted effect of over 55% in size; further: potency means the concentration at half of the fitted maximal effect)
How it was run: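 Cells of the KeratinoSens line were plated at 1,500 per well and left for 5 h before compound transfer from DMSO stocks. After a 23 h incubation (37 C, 5% CO2), CellTiter-Fluor was added. Signal was taken as fluorescence intensity 1 h later.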

[2] = target: Gonadotropin-releasing hormone receptor (Homo sapiens) (UniProt P30968); assay: Human gonadotropin-releasing hormone receptor (GnRHR) small molecule agonists, calcium flux assay in GnRHR-HEK293 cells (AID 1920063); further: nearly all actives have a fitted effect of over 35% in size
How it was run: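 Compounds dissolved in DMSO are pin-transferred onto dye-loaded GnRHR-HEK293 cells, which were seeded 18 h before at 37 C/5% CO2. Calcium signal is read as fluorescence intensity at 1 s intervals for 3 min.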

[3] = p53 small molecule agonists, cell-based qHTS assay with human liver microsomes (AID 1963577);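 further: p53 response element beta-lactamase reporter cells with liver microsomes plus NADPH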
How it was run: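 Metabolically competent format: test substances, human liver microsomes and NADPH (both 0.5 mg/mL final) incubated with p53RE-bla cells 16 h at 37 C. Beta-lactamase reporter signal then quantified by fluorescence.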

[4] = p53 small molecule agonists, cell-based qHTS assay with rat liver microsomes (AID 1963578)
How it was run: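 Each plate received p53RE-bla cells, then compound, then rat liver microsomes and NADPH (both 0.5 mg/mL final). Plates were held 16 h at 37 C, and beta-lactamase activity was detected with LiveBLAzer over 2 h.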

[5] = p53 small molecule agonists, cell-based qHTS assay with human liver microsomes: qHTS cell viability counter screen (AID 1963579); further: nearly all actives have a fitted effect of over 45% in size; further: potency means the concentration at half of the fitted maximal effect
How it was run: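 Tox21 library compounds, delivered from DMSO stocks, were tested on p53RE-bla cells together with 0.5 mg/mL human liver microsomes and 0.5 mg/mL NADPH (final) over 16 h at 37 C; CellTiter-Glo luminescence served as the cytotoxicity measure.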

[6] = p53 small molecule agonists, cell-based qHTS assay with rat liver microsomes: qHTS cell viability counter screen (AID 1963580); further: nearly all actives have a fitted effect of over 45% in size; further: potency means the concentration at half of the fitted maximal effect
How it was run: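 Cytotoxicity counter screen: intracellular ATP measured by CellTiter-Glo luminescence in the same wells as the beta-lactamase reporter read, on HCT-116 p53RE-bla cells exposed 16 h at 37 C to compounds with rat liver microsomes and NADPH, each 0.5 mg/mL final.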

[7] = p53 small molecule agonists, cell-based qHTS assay: qHTS cell viability counter screen (AID 1963581); further: nearly all actives have a fitted effect of over 45% in size
How it was run: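 ATP content measured by luminescence in HCT-116 p53RE-bla cells treated 16 h at 37 C, same wells as the reporter screen.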

[8] = p53 small molecule agonists, cell-based qHTS assay (AID 1963582; active means well fitted activation curve with a large enough effect in the signal ratio in the repeat runs, not every such curve was filed as active; the % refers to the signal ratio)
How it was run: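 16 h compound exposure (37 C) of p53 response element–bla cells, preceded by 5 h recovery at 37 C/5% CO2; read-out via LiveBLAzer B/G FRET substrate, 2 h RT, fluorescence intensity.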

[9] = target: 5-hydroxytryptamine receptor 2A (Homo sapiens) (UniProt P28223); assay: 5-hydroxytryptamine receptor 2A (HTR2A) small molecule antagonists, cell-based qHTS assay (AID 1963586); further: nearly all actives have a fitted effect of over 45% in size; further: potency means the concentration at half of the fitted maximal effect
How it was run: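 CHO cells stably expressing human HTR2A were plated for 18 h at 37 C, then loaded with calcium dye for 1 h. Compounds were preincubated 5 min at room temperature before DOI (4 nM solution) was added. Kinetic fluorescence was read for 3 min.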

[10] = target: 5-hydroxytryptamine receptor 2A (Homo sapiens) (UniProt P28223); assay: 5-hydroxytryptamine receptor 2A (HTR2A) small molecule agonists, cell-based qHTS assay (AID 1963587); further: nearly all actives have a fitted effect of over 30% in size; further: potency means the concentration at half of the fitted maximal effect
How it was run: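 CHO cells stably expressing human HTR2A, plated 18 h, loaded with calcium dye 1 h at 37 C. Agonist mode: compounds added and intracellular calcium fluorescence recorded kinetically for 2 min at 1 sec intervals.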

[11] = target: Muscarinic acetylcholine receptor M1 (Homo sapiens) (UniProt P11229); assay: Cholinergic receptor muscarinic 1 (CHRM1) small molecule antagonists, cell-based qHTS assay (AID 1963588); further: nearly all actives have a fitted effect of over 40% in size; further: potency means the concentration at half of the fitted maximal effect
How it was run: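 Compounds were tested at 15 concentrations in three independent runs. Dye-loaded CHRM1-CHO cells were exposed 5 min at room temperature before stimulation by acetylcholine added at 50nM. Intracellular calcium was read kinetically on FDSS for 3 min.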

[12] = cAMP Responsive Elements (CRE) small molecule agonists, cell-based qHTS assay (AID 1963590)
How it was run: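 HEK 293T cells stably bearing CRE-bla were plated at 2,000 cells per well and rested 18 h. Compounds, positive controls or DMSO were added for 3 h at 37 C. LiveBLAzer B/G substrate was then loaded for 2 h at room temperature.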

[13] = cAMP Responsive Elements (CRE) small molecule antagonists, cell-based qHTS assay (AID 1963591; active means well fitted inhibition curve with a large enough effect in the signal ratio in the repeat runs, not every such curve was filed as active; the % refers to the signal ratio)
How it was run: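 First, CRE-bla HEK293T cells settled 18 h at 37 C. Next, compound and 0.25 uM final NKH477 were applied for 3 h. Last, LiveBLAzer B/G substrate was loaded for 2 h at room temperature.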

[14] = target: D(2) dopamine receptor (Homo sapiens) (UniProt P14416); assay: Dopamine D2 receptor (DRD2) small molecule agonists, cell-based qHTS assay (AID 1963594); further: nearly all actives have a fitted effect of over 35% in size
How it was run: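 HEK293 cells stably expressing human DRD2, pre-treated with PDE inhibitor Ro20-1724 (0.1 mM final) and compound 10 min at room temperature, then stimulated with NKH477 (200nM […]) for 30 min. cAMP read by HTRF (665/620 nm).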

[15] = target: D(2) dopamine receptor (Homo sapiens) (UniProt P14416); assay: Dopamine D2 receptor (DRD2) small molecule antagonists, cell-based qHTS assay (AID 1963595; active means well fitted inhibition curve with a large enough effect in the signal ratio in the repeat runs, with a control signal flat; the % refers to the signal ratio)
How it was run: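 In this cell-based antagonist screen, compounds act for 10 min at room temperature before a 30 min challenge with 12 nM quinpirole and 200 nM NKH477. cAMP is quantified by HTRF competition in DRD2-HEK293 cells containing 0.1 mM Ro20-1724.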

[16] = G protein-coupled receptor (GPCR) small molecule agonists, calcium flux assay: HEK293 wild type cell line counter screen (AID 1920065)
How it was run: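 Tox21 10K compounds, 15 concentrations each in triplicate, pin-transferred in DMSO onto dye-loaded cells; kinetic read at 480/540 nm for 3 min, 1 s intervals.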

[17] = target: Muscarinic acetylcholine receptor M1 (Homo sapiens) (UniProt P11229); assay: Cholinergic receptor muscarinic 1 (CHRM1) small molecule agonists, cell-based qHTS assay (AID 1963589); further: nearly all actives have a fitted effect of over 35% in size
How it was run: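 Homogeneous fluorescence calcium flux, agonist mode. Human M1-expressing CHO cells; compound dosed at 15 concentrations, three independent runs; signal sampled every 1 sec.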

[18] = target: Beta-2 adrenergic receptor (Homo sapiens) (UniProt P07550); assay: Adrenergic beta2 receptor (ADRB2) small molecule antagonists, cell-based qHTS assay (AID 1963592); further: series mostly up to about 92 µM; nearly all actives have a fitted effect of over 50% in size
How it was run: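 Assay format: CHO-ADRB2 cells, 18-20hr seeding at 37C/5% CO2, then compound plus 1nM isoproterenol agonist mix for 0.5hr RT. Homogeneous time-resolved fluorescence cAMP detection after 1hr, expressed as 665/615 nm ratio.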

[19] = target: Beta-2 adrenergic receptor (Homo sapiens) (UniProt P07550); assay: Adrenergic beta2 receptor (ADRB2) small molecule agonists, cell-based qHTS assay (AID 1963593);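 further: CHO cells stably overexpressing human ADRB2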
How it was run: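 CHO cells stably over-expressing ADRB2 were plated overnight at 37C, then dosed with compounds plus a stimulation mix containing 100uM IBMX and 25uM Ro-20-1724 for 0.5hr at room temperature. cAMP was measured by HTRF competition, 1hr.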

[20] = target: KiSS-1 receptor (Homo sapiens) (UniProt Q969F8); assay: Human kisspeptin (KISS1R) small molecule agonists, calcium flux assay in KISS1R-HEK293 cells (AID 1920064; active means well fitted curve in the direction sought with a large enough effect in the repeat runs; an effect the other way counts as inactive or inconclusive)
How it was run: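 Cell line: HEK293, stable human KISS1R. Dye loading 1 h at 37 C after 18 h culture. Read: kinetic fluorescence, 480/540 nm, 3 min at 1 s intervals.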

Chain of D(2) dopamine receptor (Homo sapiens) (P14416 whole entry, looked up): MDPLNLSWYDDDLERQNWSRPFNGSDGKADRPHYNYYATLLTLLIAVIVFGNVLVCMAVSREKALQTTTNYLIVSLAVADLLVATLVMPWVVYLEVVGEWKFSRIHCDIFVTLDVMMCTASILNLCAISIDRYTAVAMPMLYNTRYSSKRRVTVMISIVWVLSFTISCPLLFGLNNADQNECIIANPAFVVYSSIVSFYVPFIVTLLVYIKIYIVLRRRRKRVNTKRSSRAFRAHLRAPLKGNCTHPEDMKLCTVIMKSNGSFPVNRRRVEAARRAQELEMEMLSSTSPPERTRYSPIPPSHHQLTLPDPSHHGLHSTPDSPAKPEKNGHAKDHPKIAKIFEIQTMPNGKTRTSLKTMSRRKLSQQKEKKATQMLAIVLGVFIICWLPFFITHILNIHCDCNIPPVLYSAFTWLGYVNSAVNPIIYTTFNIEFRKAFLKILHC
Chain of 5-hydroxytryptamine receptor 2A (Homo sapiens) (P28223 whole entry, looked up): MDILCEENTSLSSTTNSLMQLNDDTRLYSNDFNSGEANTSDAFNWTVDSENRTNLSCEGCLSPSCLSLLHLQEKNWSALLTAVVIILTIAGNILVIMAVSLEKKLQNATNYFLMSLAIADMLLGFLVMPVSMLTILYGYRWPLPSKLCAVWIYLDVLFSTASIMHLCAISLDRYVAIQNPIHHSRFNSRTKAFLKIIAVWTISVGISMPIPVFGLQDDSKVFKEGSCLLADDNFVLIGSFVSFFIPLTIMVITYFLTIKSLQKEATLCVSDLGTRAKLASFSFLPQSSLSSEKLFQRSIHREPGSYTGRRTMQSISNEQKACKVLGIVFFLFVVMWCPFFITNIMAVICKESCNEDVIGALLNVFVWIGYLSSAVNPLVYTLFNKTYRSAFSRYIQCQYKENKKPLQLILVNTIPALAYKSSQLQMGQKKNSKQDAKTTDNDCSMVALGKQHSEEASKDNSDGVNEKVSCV
Chain of Gonadotropin-releasing hormone receptor (Homo sapiens) (P30968 whole entry, looked up): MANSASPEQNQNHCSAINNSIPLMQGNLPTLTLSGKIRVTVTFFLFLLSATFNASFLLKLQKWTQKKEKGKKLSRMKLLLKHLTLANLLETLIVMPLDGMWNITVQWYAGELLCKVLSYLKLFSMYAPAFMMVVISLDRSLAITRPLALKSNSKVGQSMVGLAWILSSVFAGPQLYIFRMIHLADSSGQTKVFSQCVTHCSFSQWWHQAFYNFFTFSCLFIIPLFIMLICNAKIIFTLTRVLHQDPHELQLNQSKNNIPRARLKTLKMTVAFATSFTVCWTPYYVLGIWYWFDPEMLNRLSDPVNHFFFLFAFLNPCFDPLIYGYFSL
Chain of Beta-2 adrenergic receptor (Homo sapiens) (P07550 whole entry, looked up): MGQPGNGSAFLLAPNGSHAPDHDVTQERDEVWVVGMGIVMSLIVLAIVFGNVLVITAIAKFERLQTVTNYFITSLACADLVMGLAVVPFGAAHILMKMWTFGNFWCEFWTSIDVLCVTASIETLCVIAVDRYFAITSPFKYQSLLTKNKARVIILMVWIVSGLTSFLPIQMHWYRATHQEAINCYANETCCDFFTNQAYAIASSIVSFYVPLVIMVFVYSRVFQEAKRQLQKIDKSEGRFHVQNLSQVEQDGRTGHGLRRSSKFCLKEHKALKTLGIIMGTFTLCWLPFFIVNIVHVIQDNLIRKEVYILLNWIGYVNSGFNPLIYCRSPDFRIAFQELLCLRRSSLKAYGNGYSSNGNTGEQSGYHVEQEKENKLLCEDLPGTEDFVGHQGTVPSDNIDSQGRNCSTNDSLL
Chain of Muscarinic acetylcholine receptor M1 (Homo sapiens) (P11229 whole entry, looked up): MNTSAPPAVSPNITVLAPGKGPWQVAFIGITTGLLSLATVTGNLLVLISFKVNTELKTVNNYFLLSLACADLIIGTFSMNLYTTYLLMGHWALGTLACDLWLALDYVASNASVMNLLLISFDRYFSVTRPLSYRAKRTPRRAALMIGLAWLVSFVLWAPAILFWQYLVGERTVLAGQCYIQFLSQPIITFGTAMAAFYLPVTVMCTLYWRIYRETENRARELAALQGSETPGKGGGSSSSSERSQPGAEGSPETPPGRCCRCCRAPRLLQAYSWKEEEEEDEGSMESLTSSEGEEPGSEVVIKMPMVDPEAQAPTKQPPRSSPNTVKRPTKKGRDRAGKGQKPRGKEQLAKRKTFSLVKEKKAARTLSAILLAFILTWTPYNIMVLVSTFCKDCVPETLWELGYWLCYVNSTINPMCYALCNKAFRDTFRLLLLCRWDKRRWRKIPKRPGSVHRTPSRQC
Chain of KiSS-1 receptor (Homo sapiens) (Q969F8 whole entry, looked up): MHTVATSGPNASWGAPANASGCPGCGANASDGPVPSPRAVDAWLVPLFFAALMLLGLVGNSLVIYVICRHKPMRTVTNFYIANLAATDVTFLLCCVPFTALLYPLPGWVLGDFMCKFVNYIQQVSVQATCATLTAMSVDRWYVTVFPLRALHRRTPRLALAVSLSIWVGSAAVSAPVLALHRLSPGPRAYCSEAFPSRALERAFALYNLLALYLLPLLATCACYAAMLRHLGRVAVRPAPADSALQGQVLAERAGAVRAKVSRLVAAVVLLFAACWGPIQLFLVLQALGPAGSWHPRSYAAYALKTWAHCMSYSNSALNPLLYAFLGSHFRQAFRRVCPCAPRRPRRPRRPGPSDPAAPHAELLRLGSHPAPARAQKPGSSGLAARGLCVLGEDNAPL

| Compound | Potency [1] | Potency [2] | Potency [3] | Potency [4] | Potency [5] | Potency [6] | Potency [7] | Potency [8] | Potency [9] | Potency [10] | Potency [11] | Potency [12] | Potency [13] | Potency [14] | Potency [15] | Potency [16] | Potency [17] | Potency [18] | Potency [19] | Potency [20] |
| --- | --- | --- | --- | --- | --- | --- | --- | --- | --- | --- | --- | --- | --- | --- | --- | --- | --- | --- | --- | --- |
| Nc1cc(Cl)c(N)c(Cl)c1 | inactive | inactive | inactive | inactive | inactive | inactive | inactive | inactive | inactive | inactive | inactive | inactive | inactive | inactive | inactive |  |  |  |  |  |
| CC(=O)Nc1ccccc1 | inactive | inactive |  |  |  | inactive |  |  | inactive | inactive | inactive |  | inactive |  | inactive | inactive | inactive | inactive | inactive |  |
| CCCCCCCCCCCCCC[N+](C)(C)Cc1ccccc1 | 24.7 µM (active) and 13.3 µM (active) and 12.6 mM (active) | inactive | inactive | inactive | inactive and 17.8 mM (active) | 46.5 µM (active) and inactive |  | inactive | 1.2 µM (active) and 4.1 µM (active) and inactive | inactive and 20 mM (active) | 2.7 µM (active) and 631 µM (active) |  | inactive | inactive |  | inactive | inactive | inactive | inactive |  |
| COC1=CC(=O)C[C@@H](C)[C@]12Oc1c(Cl)c(OC)cc(OC)c1C2=O | inactive | inactive |  |  | inactive | inactive |  |  |  |  |  | inactive | inactive | inactive | inactive | inactive |  | inactive | inactive |  |
| CC1=CC[C@H]2C[C@@H]1C2(C)C | inactive | inactive |  |  | inactive | inactive | inactive |  | inactive | inactive | inactive |  | inactive | inactive | inactive | inactive | inactive | inactive | inactive |  |
| C=CC(C)(C)C | inactive |  | inactive | inactive | inactive | inactive | inactive | inactive | inactive | inactive | inactive | inactive | inactive | inactive | inactive | inactive | inactive | inactive | inactive | inactive |
| CCCCCCCCCCCCO | inactive |  | inactive | inactive | inactive | inactive | inactive | inactive | inactive | inactive | inactive | inactive | inactive | inactive | inactive | inactive | inactive |  | inactive | inactive |
| CCCCCCCCCCCCCC(=O)O | inactive | inactive |  |  |  | inactive | inactive | inactive | inactive | inactive | inactive |  | inactive | inactive | inactive | inactive | inactive | inactive | inactive |  |
| CC(C)Cc1ccccc1 | inactive | inactive | inactive | inactive | inactive | inactive | inactive | inactive | inactive | inactive | inactive | inactive |  |  | inactive | inactive | inactive | inactive | inactive |  |
| O=C(c1ccccc1)c1ccc(O)c(O)c1O | inactive | inactive | inactive | inactive | inactive | inactive | inactive |  | inactive | inactive | inactive | inactive | inactive | inactive | inactive | inactive | inactive | inactive | inactive |  |
| Cc1cccc([N+](=O)[O-])c1C | inactive | inactive | inactive | inactive | inactive | inactive | inactive | inactive | inactive | inactive | inactive | inactive | inactive | inactive | inactive | inactive | inactive | inactive |  |  |
| NC(=O)N1c2ccccc2C=Cc2ccccc21 | inactive | inactive |  |  | inactive | inactive |  |  |  |  |  | inactive | inactive | inactive | inactive |  |  | inactive |  | inactive |
| CS(=O)(=O)OCCCCOS(C)(=O)=O | inactive | inactive | inactive | inactive | inactive | inactive | inactive | inactive |  |  |  |  | inactive | inactive | inactive | inactive |  | inactive | inactive |  |
| N=C(N)c1ccc(OCCCCCOc2ccc(C(=N)N)cc2)cc1 | inactive | inactive |  |  |  | inactive | inactive |  |  |  |  | inactive | inactive | inactive | inactive | inactive |  | inactive | inactive |  |
| CCCCCC1=CCCC1=O | inactive | inactive |  |  | inactive | inactive | inactive |  | inactive | inactive | inactive | inactive | inactive | inactive | inactive | inactive | inactive | inactive | inactive |  |
| CNC[C@H](O)[C@@H](O)[C@H](O)[C@H](O)CO | inactive | inactive | inactive | inactive | inactive | inactive |  | inactive | inactive | inactive | inactive | inactive | inactive | inactive | inactive | inactive | inactive | inactive |  |  |
